FBA Mtb inh: inhibits M. tuberculosis FBA enzyme; 360,000 tested, 2.3% active; AID 588726; purified M. tuberculosis FBA, fluorescence read-out; P9WQA3; inhibition, % at 1 µM; in the data active = inhibition above about 27%;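 note: 0% = vehicle and 100% = reference inhibitor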
Target sequence (P9WQA3 whole entry, looked up): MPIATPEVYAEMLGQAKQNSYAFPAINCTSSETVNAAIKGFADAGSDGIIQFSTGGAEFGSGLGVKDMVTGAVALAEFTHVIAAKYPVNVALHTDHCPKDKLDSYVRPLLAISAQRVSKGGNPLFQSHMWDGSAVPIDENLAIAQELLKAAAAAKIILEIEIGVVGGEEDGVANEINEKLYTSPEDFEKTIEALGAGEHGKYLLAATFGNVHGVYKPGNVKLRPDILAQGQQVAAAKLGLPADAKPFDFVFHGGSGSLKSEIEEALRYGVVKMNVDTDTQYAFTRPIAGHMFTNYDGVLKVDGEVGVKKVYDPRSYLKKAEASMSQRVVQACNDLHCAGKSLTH
PrP UTR inh: suppresses PrP 5' UTR mRNA reporter expression; cell-based PrP 5' UTR mRNA reporter, plate reader; inhibition, % (concentration not given with the values); 340,000 tested, 0.35% active; in the data active = inhibition above about 52%; note: 0 = median of the neutral control wells
GDH-TPI counter: counter-screen for M. tuberculosis FBA inhibitors: GDH-TPI coupled enzymes; GDH-TPI coupled enzyme counterscreen, NADH absorbance; inhibition, % at 4.8 µM; 360,000 tested, 1.2% active; AID 588335; in the data active = inhibition above about 30%;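 note: 0% = DMSO wells and 100% = wells lacking the enzyme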
Mtb hypoxia rep: inhibitors of hypoxia-regulated fluorescent reporter in Mycobacterium tuberculosis. fluorescence inhibition, % (test concentration not listed). M. tuberculosis hypoxia-regulated fluorescent reporter, fluorescence. 300,000 tested, 0.1% active; in the data active = fluorescence inhibition mostly above about 23%, no sharp cut-off; inactive = mostly below about 17%
PrPC surface inh: reduces human prion protein on the cell surface. P04156. cell surface PrPC, TR-FRET read-out. inhibition, % at 13.8 µM. 370,000 tested, 0.43% active; in the data active = inhibition above about 24%; note: 0% = median of the test wells and 100% = reference compound wells
Y pestis TopoI: blocks Yersinia pestis topoisomerase I activity. 360,000 tested, 0.064% active. Y. pestis Topo-I cleavage product accumulation, plate reader. activity, % at 10 µM; in the data active = activity above about 50%, passing the limit was not always enough
Starred values were filed as active, the others as inactive; · = no result shown; + = active, no number. In the library only some 3.8% were active in any assay of this set; here they are far more common.

SMILES	FBA Mtb inh	PrP UTR inh	GDH-TPI counter	Mtb hypoxia rep	PrPC surface inh	Y pestis TopoI
CC(C)(C)OC(=O)N1CCC[C@H]1C(=O)NN=Cc1cccc2nccnc12	·	·	·	-3	·	·
COc1ccc2c(c1)c(C(=O)NN=Cc1ccc(OC)c(OC)c1)c(C)n2C	·	·	·	-3	·	·
COc1ccc(C2C(C#N)=C(N)Nc3nc4ccccc4n32)cc1 (stereo not drawn)	6	-8	8	8	6	-5
CCOc1cc(C=NNc2nc(-c3cccc(S(=O)(=O)N4CCCC4)c3)cs2)ccc1O	·	·	·	20	·	·
Cc1c(C)c2ccc(OC(C)C(=O)NC3CC(C)(C)NC(C)(C)C3)cc2oc1=O (stereo not drawn)	123*	-2	12	0	0	-1
COC(=O)c1c(N)n(CCCN2CCOCC2)c2nc3ccccc3nc12	158*	-24	2	4	-7	-2
COc1cc(C(=O)NC(=S)NNC(=O)c2ccc3c(c2)OCO3)cc(OC)c1OC	0	-21	32*	2	-2	-4
COc1ccc(CC(=O)N/N=C/C=C/c2ccc3c(c2)OCO3)cc1OC	1	·	35*	·	-14	9
O=[N+]([O-])c1cc(/C=N/n2cnnc2)ccc1N1CCCC1	-3	4	37*	·	-26	-3
Cc1nc(-c2cnn(-c3ccccc3)c2)c2cc(C)oc2n1	119*	-19	9	·	-3	1
COc1ccc(Cl)cc1N(CC(=O)NN=Cc1ccc(OC(C)C)cc1)S(=O)(=O)c1ccc(C)c([N+](=O)[O-])c1	·	·	·	6	·	·
CCc1cc(=O)oc2cc(OCC(=O)NCC3CCC(C(=O)O)CC3)ccc12 (stereo not drawn)	28*	-12	19	·	-6	0
O=S(=O)(N=C([O-])C[n+]1ccccc1)c1ccc(Cl)cc1	·	·	·	-6	·	·
O=C1CC(C(=O)O)S/C(=N\N=C\c2ccc(Br)cc2)N1 (stereo not drawn)	0	4	66*	·	2	8
COc1cc(C=NN2C(=O)c3ccccc3C2=O)ccc1O	·	·	·	11	·	·
Cc1nc(SCC(=O)NCc2ccc3c(c2)OCO3)nc(C)c1C	1	-11	-3	23*	-7	-5
CCN(CCCCN1C(=O)c2ccccc2C1=O)c1ccc2c(c1)C(=O)N(C)C2=O	1	-4	43*	-5	-6	1
O=C(CC(SCCO)c1ccc(F)cc1)c1ccco1 (stereo not drawn)	-1	-24	19	23	0	10
O=C(CSc1nc(Cc2ccccc2)nc2ccccc12)Nc1nc2c(s1)CCCC2	-7	-34	3	12	4	20
Nc1nc(NCCc2ccccc2)nc(NCc2ccccc2)c1[N+](=O)[O-]	-4	-1	20	-8	1	21
CCCc1cc(=O)oc2cc(C)cc(OCC(=O)N[C@@H](CSCc3ccccc3)C(=O)O)c12	39*	-16	6	·	0	15
Cn1cccc1C=NNC(=O)c1cc(-c2cccs2)nc2ccccc12	·	·	·	-5	·	·
CC(C)C(NC(=O)C12CC3CC(CC(C3)C1)C2)C(=O)NN=CC1=C(N2CCOCC2)/C(=C\c2ccc([N+](=O)[O-])cc2)CC1 (stereo not drawn)	·	·	·	1	·	·
COc1ccc2c(C)c(C(=O)NCC(C)O)oc2c1OC (stereo not drawn)	138*	-4	3	·	6	-3
CN(C)/C=C1\N=C(c2cccs2)OC1=O	-1	-28	49*	·	-3	5
SMILES	FBA Mtb inh	PrP UTR inh	GDH-TPI counter	Mtb hypoxia rep	PrPC surface inh	Y pestis TopoI
CCOC(=O)C1C2C=CC(CC2)N1c1ccccc1 (stereo not drawn)	2	-9	4	-4	0	-1
Cc1cc(C)cc(-n2c(=O)c3ccccc3n(CC(=O)NCC3CCCO3)c2=O)c1 (stereo not drawn)	-4	-14	-4	9	10	-1
CCc1cc(=O)oc2c(C)c(O)c(CN(C)C)cc12	+	-5	32*	-5	0	-6
O=C(Nc1ccc(/C=C/c2nc3ccccc3o2)cc1)c1cccc(C(F)(F)F)c1	4	-24	36*	·	2	2
O=C(CC1CC=CCCC(=O)OCC2CCCN2C1=O)NC(CO)Cc1ccccc1 (stereo not drawn)	·	·	·	8	·	·
O=C(N/N=C/c1c[nH]c2ccc(Br)cc12)C1CC1	10	-10	32*	·	10	-5
C[C@@H]1C[C@@H]2O[C@H]2CCCCC(=O)Cc2cc(O)cc(O)c2C(=O)O1	·	·	·	·	-1	·

Screening results from PubChem.
